This is an account of results in PubChem BioAssay AID2188 (Vanderbilt High Throughput Screening Facility, 2009).

Molecules are shown by their SMILES. Potency and affinity values are given separately.

For the test, the target named is Metabotropic glutamate receptor 2 (Rattus norvegicus) (UniProt P31421). Put plainly: mGluR2 modulation, off-target check – cell-based, rat, selectivity assay for mGluR4 modulator project (AID 2188). To be noted: mGluR2 cells, thallium flux, glutamate CRC + 10 uM compound; glutamate EC50 fold-shift by compound; at 10 µM; stronger effect = higher value.
Chain of Metabotropic glutamate receptor 2 (Rattus norvegicus) (P31421 whole entry, looked up): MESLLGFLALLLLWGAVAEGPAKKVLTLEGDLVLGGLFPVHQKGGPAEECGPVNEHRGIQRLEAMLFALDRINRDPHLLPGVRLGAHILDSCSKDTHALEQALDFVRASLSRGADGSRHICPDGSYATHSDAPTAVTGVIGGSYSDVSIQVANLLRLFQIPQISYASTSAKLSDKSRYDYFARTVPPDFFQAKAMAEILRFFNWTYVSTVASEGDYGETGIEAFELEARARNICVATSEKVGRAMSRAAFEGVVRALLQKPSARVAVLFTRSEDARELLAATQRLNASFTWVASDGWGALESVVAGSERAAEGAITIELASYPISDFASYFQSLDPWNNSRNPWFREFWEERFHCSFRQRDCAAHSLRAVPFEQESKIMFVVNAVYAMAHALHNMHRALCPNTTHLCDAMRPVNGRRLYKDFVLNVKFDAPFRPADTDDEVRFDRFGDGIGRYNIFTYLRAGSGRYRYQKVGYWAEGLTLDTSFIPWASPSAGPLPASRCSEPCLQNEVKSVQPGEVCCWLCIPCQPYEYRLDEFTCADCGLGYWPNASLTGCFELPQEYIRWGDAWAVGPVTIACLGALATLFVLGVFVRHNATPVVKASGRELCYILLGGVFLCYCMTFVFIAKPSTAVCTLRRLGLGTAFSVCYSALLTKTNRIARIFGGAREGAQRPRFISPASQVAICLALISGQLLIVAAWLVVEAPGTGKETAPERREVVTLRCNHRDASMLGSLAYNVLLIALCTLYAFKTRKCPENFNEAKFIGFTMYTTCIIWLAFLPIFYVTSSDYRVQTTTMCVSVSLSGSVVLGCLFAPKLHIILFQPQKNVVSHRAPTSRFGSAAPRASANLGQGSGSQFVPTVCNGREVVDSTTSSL

In the case of `O=C(Nc1cccc(Cl)c1)c1ccccn1`, the fold shift was 1.87.

`O=C(Nc1ccc(N2C(=O)C3[C@H]4C=C[C@H](C4)[C@H]3C2=O)c(Cl)c1)c1ccccn1` (some centres not stated): the fold shift worked out at 1.05.
